Screening data deposited in PubChem by several laboratories.
dFosB activator: enhances mouse delta FosB homodimer DNA binding. 0.99% of 340,000 active. purified delta FosB, TAMRA-CDK5 oligo fluorescence polarization; percent of positive-control signal above neutral wells. activation, % at 25 µM. P13346;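 active = mean activation above about 17%, with every replicate also reaching it, limit read from the data, passing the limit was not always enough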
MPTP block: permeability transition pore inhibition; isolated mouse mitochondria, Ca2+ swelling absorbance, 30 min; inhibition, % at 10 µM; 1.4% of 360,000 active;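 active = inhibition of 50% or more, scaled per plate between neutral and stimulator controls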;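 note: 0% = DMSO wells given calcium and 100% = 1 mM EGTA wells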
HSF1 inhib: HSF1 inhibition. NIH3T3-HGL HSE-luciferase, MG132-induced, luminescence 8 h; hits give low values. AID 2098. 0.77% of 300,000 active. activity change, negative = inhibition, % at 7.5 µM (by protocol);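 active = more than half of replicate wells show activity change below -50%, luminescence cut by over half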;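 note: luciferase reports HSF-1 transcriptional activity via heat shock element; 0% = median of DMSO wells and -100% = zero luminescence signal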
Platelet DG rel: platelet dense granule release activity | human platelet-rich plasma, SFLLRN dense granule ATP release, luminescence | inhibition, %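 (compounds screened at 7.5 µM in platelet-rich plasma)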 | 0.22% of 300,000 active | AID 1663;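 active = mean replicate score, as percent of positive control, at or above 50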
HSP90 refold inh: blocks HSP90-mediated luciferase refolding in reticulocyte lysate | AID 1789 | 0.91% of 290,000 active | Rabbit reticulocyte lysate, luciferase refolding luminescence, 3 h | inhibition, % at 5.6 µM;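 active = inhibition above the screen-wide mean plus 3 SD, computed separately per campaign, cut at about 16% in these data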;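 note: 0% = DMSO wells and 100% = 60 µM geldanamycin wells; inhibitors lower the luminescence because luciferase stays unfolded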
HSF1 activator: increases HSF-1 driven luciferase reporter signal; NIH3T3-HGL HSF-1 luciferase reporter, MG132, 8 h; 100% = twice DMSO control signal; activation, % at 9 µM; 1.7% of 300,000 active; AID 504408;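 active = mean replicate activation of at least 50% with a set share of replicates each reaching 50%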;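 note: 0% = median of the neutral control wells and 100% = twice that signal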
HSP90 inh confirm: confirmation of HSP90 inhibitors; shares compounds with HSP90 refold inh; rabbit reticulocyte lysate, luciferase refolding luminescence, 3 h; inhibition, % at 5.9 µM; 64% of 2,300 active; AID 1846; in the data active = inhibition above about 18%;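 note: 0% = vehicle wells and 100% = reference inhibitor wells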
luciferase ctr: blocks native firefly luciferase in HSP90 counter-screen; shares compounds with HSP90 refold inh; purified native firefly luciferase, luminescence; inhibition, % at 5.9 µM; 48% of 2,300 active;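 active = inhibition above the mean inhibition of all tested sample wells plus 3 SD, cut at about 10% in these data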;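 note: 0% = DMSO with luciferase and 100% = wells lacking luciferase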
Target sequence (P08659 whole entry, looked up): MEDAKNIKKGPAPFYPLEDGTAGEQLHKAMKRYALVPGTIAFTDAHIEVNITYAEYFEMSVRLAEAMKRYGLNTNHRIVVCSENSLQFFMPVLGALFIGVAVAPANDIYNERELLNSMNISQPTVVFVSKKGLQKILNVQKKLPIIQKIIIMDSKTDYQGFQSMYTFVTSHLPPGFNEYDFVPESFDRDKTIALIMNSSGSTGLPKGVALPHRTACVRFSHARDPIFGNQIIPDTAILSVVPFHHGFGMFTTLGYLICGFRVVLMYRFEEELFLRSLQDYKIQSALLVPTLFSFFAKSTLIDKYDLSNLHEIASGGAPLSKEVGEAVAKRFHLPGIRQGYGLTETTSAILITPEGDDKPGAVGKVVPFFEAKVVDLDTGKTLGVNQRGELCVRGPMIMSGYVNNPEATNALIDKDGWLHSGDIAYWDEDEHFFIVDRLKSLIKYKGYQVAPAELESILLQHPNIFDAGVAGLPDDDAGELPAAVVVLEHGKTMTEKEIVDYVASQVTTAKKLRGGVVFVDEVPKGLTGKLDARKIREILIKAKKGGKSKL
Active calls of the source: *; · = no result given. In the library only some 4.9% were active in any assay of this set; here they are far more common.

SMILES | dFosB activator | MPTP block | HSF1 inhib | Platelet DG rel | HSP90 refold inh | HSF1 activator | HSP90 inh confirm | luciferase ctr
CCN(C=C1CC2C3CC=C4CC(O)CCC4(C)C3CCC2(C)C1=O)CC (stereo not drawn) | -8 | 0 | · | · | · | · | · | ·
CCOP(=O)(OCC)C(Cc1ccccc1)NC(C)=O (stereo not drawn) | -5 | 0 | -3 | 21 | -8 | -3 | · | ·
CCOC(=O)c1c(NS(=O)(=O)c2ccccc2)n(CCCOC)c2nc3ccccc3nc12 | -5 | -1 | 9 | -1 | 22* | 12 | 7 | -4
Cc1nc2c(=O)n(C)c(=O)nc-2n(C)n1 | -6 | -6 | -94* | 40 | 78* | -95 | 80* | 83*
CNC(=O)Oc1cccc(-c2cn3cc(Cl)ccc3n2)c1 | -6 | -5 | 29 | 19 | 49* | 25 | · | ·
Cc1ccc(-n2c(O)c(/C=N/Nc3ccccc3)c(=O)[nH]c2=O)cc1C | · | · | 4 | -20 | 1 | 5 | · | ·
O=C1NC(=O)N(Cc2ccco2)C(=O)/C1=C/C=C/c1ccco1 | -14 | 0 | 15 | 1 | 2 | 31 | · | ·
Cc1cccc(C)c1-n1nnnc1C(CCc1ccccc1)N1CCC2(CC1)C(=O)NCN2c1ccccc1 (stereo not drawn) | · | 0 | · | · | · | · | · | ·
COc1ccccc1-n1c(-c2ccccc2)nc2ccccc2c1=O | -3 | 1 | -3 | -9 | -2 | 6 | · | ·
COc1ccccc1-n1c(-c2cccs2)nc2ccccc2c1=O | -9 | 0 | 5 | -1 | 17* | 8 | 0 | -10
COc1ccc(C2C([N+](=O)[O-])=C(N)Oc3c2c(=O)oc2ccccc32)cc1 (stereo not drawn) | · | · | 9 | 3 | 0 | 33 | · | ·
Cc1ccc2c(c1)N(CCC(=O)N1CCC3(CC1)OCCO3)C(=O)CO2 | 1 | 0 | -3 | 12 | 4 | -7 | · | ·
O=C1CC(c2cccnc2)=NN1c1ccccc1 | 4 | 1 | -1 | 0 | 28* | 7 | 3 | 0
CNC(=O)Oc1ccccc1C1CCCCC1 | 3 | 0 | · | · | · | · | · | ·
CCCCNC(=O)c1c(N)n(CCCOC)c2nc3ccccc3nc12 | 1 | 7 | 5 | 1 | 8 | 13 | · | ·
CNC(=O)Oc1ccc(-c2cn3cc(C)ccc3n2)cc1 | -8 | -2 | 2 | 21 | 56* | 2 | 68* | 52*
O=C(CNC(=O)c1cccc(Cl)c1)Nc1ccc(Br)cc1C(=O)c1ccccc1 | -3 | 20 | 14 | 0 | 2 | 9 | · | ·
CC12CCC3C(CC=C4CC(O)CCC43C)C1C/C(=C\N1CCCC1)C2=O (stereo not drawn) | · | · | 36 | -1 | 3 | 63* | · | ·
Cc1ccc2c(c1)N(C(=O)CCC(=O)N1CCC3(CC1)OCCO3)CCO2 | -8 | -2 | -51* | 7 | -3 | -63 | · | ·
Cc1ccc(OCCOc2cccc(C=C3C(=O)NC(=O)NC3=O)c2)c(C)c1 | -5 | -2 | -10 | 3 | 23* | 8 | 39* | 17*
O=C1NC(=O)N(Cc2ccccc2)C(=O)/C1=C\C=C\c1ccco1 | -15 | -1 | 32 | -1 | 3 | 71* | · | ·
CCCNC(=O)N1[C@H]2CC[C@@H]1C(C(=O)OC)=C(c1c(C)noc1C)C2 | 4 | 0 | · | · | · | · | · | ·
Cc1nc2cc(OC(=O)N(C)Cc3cccc(-c4ccncc4)c3)ccc2s1 | · | 7 | · | · | · | · | · | ·
Cc1cccc(-n2c(C)nc3ccccc3c2=O)n1 | 1 | 4 | -5 | 2 | 3 | -15 | · | ·
CCOP(=S)(NN(Cc1ccccc1)C(=O)c1ccccc1)OCC | -6 | 1 | 8 | 4 | 42* | 22 | 5 | 0
SMILES | dFosB activator | MPTP block | HSF1 inhib | Platelet DG rel | HSP90 refold inh | HSF1 activator | HSP90 inh confirm | luciferase ctr
CC1CC2(C)C(=CC1=O)CCC1C3CCC(C)(O)C3(C)CC3OC312 (stereo not drawn) | 4 | -1 | · | · | · | · | · | ·
Cc1ccccc1-n1c(O)c(/C=N/NC(=O)c2ccccc2O)c(=O)[nH]c1=S | 2 | 0 | -55* | -3 | 21* | -64 | 52* | 48*
CCOc1cc2c(cc1OCC)-n1cccc1C(c1cccc(F)c1F)NC2 (stereo not drawn) | -7 | 0 | -1 | 3 | -2 | -4 | · | ·
CN1CCN2c3ccc(N)cc3CC3(C(=O)NC(=O)NC3=O)C2C1 (stereo not drawn) | · | 0 | -13 | -13 | 20* | -4 | -1 | -15
CCOC(=O)c1c(/N=C/c2c(O)n(-c3ccccc3F)c(=S)[nH]c2=O)sc2c1CCCC2 | 23* | 1 | -16 | -1 | 3 | -23 | · | ·
O=C(O)CC1OCC=C2CN3CCC45C6=CC(=O)C(=O)C([N+](=O)[O-])=C6NC4C1C2CC35 (stereo not drawn) | -2 | -1 | -4 | -9 | 35* | -7 | 72* | -2
COCCCn1c(N)c(C(=O)OCCOC)c2nc3ccccc3nc21 | -1 | -2 | 1 | -4 | 22* | 16 | -2 | -4
CCC(c1nnnn1-c1ccc2c(c1)OCCO2)N1CCC2(CC1)C(=O)NCN2c1ccccc1 (stereo not drawn) | · | 0 | · | · | · | · | · | ·
CCOc1cc(/C=C2\C(=O)NC(=O)N(CCc3ccc(F)cc3)C2=O)ccc1O | 5 | 4 | -2 | 4 | 38* | -3 | 7 | 8
CCn1c(=O)cc(SCC(=O)N2CCC3(CC2)OCCO3)c2ccccc21 | -10 | -2 | 34 | 3 | 4 | 68* | · | ·
CC(C)[C@]12O[C@H]1[C@@H]1O[C@]13[C@]1(O[C@H]1C[C@H]1C4=C(CC[C@@]13C)C(=O)OC4)[C@@H]2O | · | · | -68* | 1 | -3 | -72 | · | ·
Cc1cc(NC(=O)COC(=O)c2c(C)nn(Cc3ccccc3)c2C)no1 | -2 | 0 | 7 | 1 | 4 | 9 | · | ·
Cn1c(O)c(Cc2cccc(Cl)c2Cl)c(=O)n(C)c1=O | -1 | -1 | -2 | 3 | -2 | -4 | · | ·
OCC1(CO)COC(c2cccnc2)N1 (stereo not drawn) | 4 | -2 | 18 | 4 | -1 | 66* | · | ·
COc1ccc(N/N=C/c2c(O)n(-c3ccc(C)c(C)c3)c(=O)[nH]c2=O)cc1 | -6 | 0 | -5 | -2 | 19* | -24 | 29* | -6
CN1CCN(c2cccc3c2C(=O)c2ccccc2C3=O)CC1 | 14 | 2 | -25 | 0 | 19* | -18 | 20* | 1
COC(=O)[C@@H]1N=C(c2ccc(OC)cc2)O[C@]12C(=O)N(Cc1ccccc1)c1ccccc12 | · | 0 | · | · | · | · | · | ·
CCOC(=O)c1c(C)[nH]c(C)c1C(=O)C(Cc1ccccc1)N(C)C (stereo not drawn) | -6 | 0 | -1 | -6 | 22* | -11 | -1 | -6
BrCC(Br)C1CCC(Br)C(Br)C1 (stereo not drawn) | 3 | 1 | · | · | · | · | · | ·
CCCNC(=O)N1[C@H]2CC[C@@H]1C(C(=O)OC)=C(c1cccc(OC)c1OC)C2 | 1 | -1 | -5 | 1 | · | -5 | · | ·
